Whole data set: some 4,100 sequences, median “RBNS R-value (6-mer enrichment in protein-bound RNA vs input library)” near 0.99, cut for the highest 2% near 1.4. Only a selection was taken, and the highest values are over-represented in it overall.
System: PfIESI-1 RRM domain (Plasmodium falciparum ortholog aa 875-1232, GST fusion)
Assay: RBNS R-value (6-mer enrichment in protein-bound RNA vs input library) (ratio); higher = stronger binding preference; the methods of the paper give 50 / 100 / 500 nM protein instead
Experimental: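 RNA Bind-n-Seq: recombinant GST-tagged IESI-1 RRM domain was incubated at room temperature with a random 40-nt in vitro transcribed RNA library at 250, 500 or 1000 nM protein. Bound RNA was pulled down on glutathione beads and sequenced. R-value is the enrichment of each 6-mer in the bound RNA relative to the input library. Each 6-mer sits inside the random 40-mer context, not as an isolated oligo. Values are replicate 1 only.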

Row | Sequence | RBNS R-value (protein concentration: 250 nM) | RBNS R-value (protein concentration: 500 nM) | RBNS R-value (protein concentration: 1000 nM)
1 | GCCUGG | 1.12 | 1.05 | 1.15
2 | GGCACU | 1.11 | 1.03 | 1.07
3 | GAACUG | 1.07 | 1.11 | 1.11
4 | AGAUGU | 1.06 | 1.13 | 1.05
5 | UGAUUG | 2.38 | 2.42 | 1.85
6 | GCUGAU | 1.77 | 1.76 | 1.47
7 | UACCGC | 0.938 | 0.867 | 0.916
8 | UGAUUC | 2.44 | 2.61 | 1.97
9 | AAUGAA | 0.954 | 1.1 | 1.03
10 | AUAAUG | 0.87 | 0.985 | 0.875
11 | CUCGAG | 1.38 | 1.28 | 1.27
12 | GAUGGC | 1.85 | 1.82 | 1.48
13 | AGAUUU | 1.17 | 1.26 | 1.16
14 | CCAACU | 0.966 | 0.921 | 0.933
15 | GGUCGG | 0.934 | 0.838 | 0.968
16 | CGAUGU | 1.13 | 1.16 | 1.09
17 | GCUGAG | 1.09 | 1.07 | 1.1
18 | AGAUGG | 1.12 | 1.14 | 1.14
19 | CGAUUC | 1.25 | 1.25 | 1.2
20 | GAUAAC | 1.16 | 1.26 | 1.15
21 | GGCUAG | 1.05 | 1.01 | 1.03
22 | GGUCUU | 0.91 | 0.864 | 0.932
23 | CAUCAU | 0.806 | 0.8 | 0.838
24 | UCGAUA | 0.937 | 0.932 | 0.928

Row | Sequence | RBNS R-value (protein concentration: 250 nM) | RBNS R-value (protein concentration: 500 nM) | RBNS R-value (protein concentration: 1000 nM)
25 | UUUUGU | 0.909 | 0.927 | 0.922
26 | UGGAGC | 1.03 | 1 | 1.02
27 | GAUGUA | 1.25 | 1.39 | 1.2
28 | CCCGGC | 1.27 | 1.14 | 1.24
29 | AACCCC | 1.11 | 1.05 | 1.08
30 | GCUUGU | 0.92 | 0.92 | 0.939
31 | AAAGGG | 1.07 | 1.12 | 1.12
32 | GUCAAG | 0.874 | 0.904 | 0.946
33 | AGAUAG | 0.998 | 1.07 | 1.04
34 | UGAGAG | 1.18 | 1.16 | 1.19
35 | ACGCCU | 1.07 | 0.995 | 1.03
36 | AUUUGA | 1.45 | 1.59 | 1.34
37 | CAUUGC | 0.987 | 0.973 | 0.976
38 | UAUUAC | 0.773 | 0.754 | 0.724
39 | GAUGUC | 1.37 | 1.39 | 1.29
40 | CAGGCA | 1.07 | 1.06 | 1.07
41 | GAGUGC | 1.09 | 1.01 | 1.04
42 | GGCUGG | 1.06 | 1 | 1.08
43 | CGAUAA | 0.968 | 1.04 | 0.996
44 | UGAUGA | 3.34 | 3.56 | 2.48
45 | GAAGAC | 1.14 | 1.17 | 1.15
46 | AAAAAA | 1.25 | 1.51 | 1.36
47 | CAUUUC | 0.964 | 0.947 | 0.999
48 | CGAUAC | 1.04 | 1.03 | 1.02

Row | Sequence | RBNS R-value (protein concentration: 250 nM) | RBNS R-value (protein concentration: 500 nM) | RBNS R-value (protein concentration: 1000 nM)
49 | GGUGAC | 0.986 | 0.987 | 1.01
50 | UUGAUC | 1.32 | 1.35 | 1.22
51 | GAUCGC | 0.972 | 0.958 | 0.975
52 | UAAUCC | 0.907 | 0.864 | 0.872
53 | ACCCGC | 1.29 | 1.17 | 1.23
54 | GGCAUU | 1.01 | 0.953 | 0.972
55 | UUAUCG | 0.802 | 0.76 | 0.799
56 | CCCGAA | 1.44 | 1.33 | 1.35
57 | CCUCUA | 0.848 | 0.783 | 0.823
58 | AAAGCU | 0.98 | 1.05 | 1.03
59 | UAUGAA | 0.854 | 0.932 | 0.895
60 | GAUACG | 1.1 | 1.13 | 1.09
61 | GACCUC | 1.02 | 0.989 | 1.03
62 | CAGAUA | 0.988 | 1.03 | 0.99
63 | GAAAAC | 1.2 | 1.32 | 1.24
64 | UGCCCG | 1.32 | 1.16 | 1.2
65 | UGAUUA | 2.21 | 2.58 | 1.94
66 | CCCUCU | 0.993 | 0.894 | 0.949
67 | ACACCA | 1.16 | 1.1 | 1.1
68 | UGAUGG | 2.48 | 2.56 | 1.9
69 | GAUUUC | 1.71 | 1.74 | 1.52
70 | UAACGC | 0.896 | 0.876 | 0.884
71 | UCCGUC | 0.938 | 0.878 | 0.944
72 | GUUCCU | 1.02 | 0.962 | 1.01

Row | Sequence | RBNS R-value (protein concentration: 250 nM) | RBNS R-value (protein concentration: 500 nM) | RBNS R-value (protein concentration: 1000 nM)
73 | UUCGAG | 1.1 | 1.12 | 1.14
74 | UUGUCA | 0.891 | 0.887 | 0.9
75 | ACUAGG | 0.943 | 0.956 | 0.957
76 | GGAUUG | 1.02 | 1.02 | 1.02
77 | GUGAUA | 1.31 | 1.43 | 1.28
78 | GUGUCA | 0.85 | 0.872 | 0.887
79 | GUGUGG | 0.869 | 0.812 | 0.921
80 | CGUUCA | 0.9 | 0.886 | 0.924
81 | CUGAUC | 1.29 | 1.27 | 1.2
82 | AAAGAU | 1.06 | 1.19 | 1.11
83 | CUCACC | 1.06 | 0.994 | 1.04
84 | GCAUGA | 1.41 | 1.43 | 1.27
85 | CGGGUC | 1.03 | 0.928 | 1.06
86 | AGAUAA | 0.975 | 1.11 | 1.02
87 | UCCUUU | 0.883 | 0.825 | 0.875
88 | GGGAGU | 1.1 | 1.05 | 1.09
89 | AGAUGA | 1.49 | 1.55 | 1.34
90 | CGAAAA | 1.17 | 1.28 | 1.23
91 | UGAUCC | 1.38 | 1.38 | 1.26
92 | CAUCAC | 0.917 | 0.894 | 0.935
93 | GAUUCU | 1.53 | 1.6 | 1.33
94 | GGUACC | 1.07 | 1 | 1.08
95 | AGUCAA | 0.859 | 0.93 | 0.933
96 | GCAUGC | 1.01 | 0.974 | 1

Row | Sequence | RBNS R-value (protein concentration: 250 nM) | RBNS R-value (protein concentration: 500 nM) | RBNS R-value (protein concentration: 1000 nM)
97 | CGUGAG | 0.982 | 0.993 | 1.05
98 | GAUGCC | 1.57 | 1.46 | 1.39
99 | UAUUGA | 1.07 | 1.14 | 0.985
100 | UGAUAA | 1.67 | 1.89 | 1.54
101 | CCCUGA | 1.44 | 1.41 | 1.35
102 | AACCCG | 1.38 | 1.25 | 1.29
103 | AUUGAC | 1.12 | 1.14 | 1.08
104 | AACAGG | 0.999 | 1.07 | 1.06
105 | GACCCA | 1.15 | 1.12 | 1.14
106 | AAAUGC | 0.994 | 1.07 | 1.05
107 | GUGAAG | 0.986 | 0.998 | 1.03
108 | GGAUUU | 1.03 | 1.02 | 1.02
109 | AUACUA | 0.816 | 0.825 | 0.779
110 | UGAGAC | 1.16 | 1.17 | 1.15
111 | AGGCGG | 1.02 | 0.987 | 1.05
112 | GCACCG | 1.14 | 1.09 | 1.14
113 | GCUUGA | 1.36 | 1.4 | 1.28
114 | ACACCU | 1.23 | 1.16 | 1.12
115 | GUCUUC | 0.908 | 0.868 | 0.954
116 | CCGCCA | 1.08 | 0.99 | 1.06
117 | UGGCAU | 1.09 | 1.07 | 1.06
118 | UUCAUC | 0.934 | 0.912 | 0.924

— the supplement of paper PMC13392028
